# Source: ChEMBL document CHEMBL3988442, “University of Dundee, Small-Polar-MMV Screening Library” (2021)
# Screen size: about 69,000 compounds; about 1,000 (1.4%) showed an effect of 50% or more. This is one part of a sample in which strong results are shown more often than they occur.
# System: Leishmania donovani
# Assay: Leishmania intramacrophage assay
# Assay type: functional, organism-based
# Design: scale not given: in the data most compounds retested in dose-response had high values
smiles,measurement,setting,value
NC(=O)NCCC(=O)N1CCC(c2cc(Cc3ccccc3)n[nH]2)CC1,Percent Effect,"30.3 µM, […]",-20.51%
Nc1nccc(N2CCC(c3cc(Cc4ccccc4)n[nH]3)CC2)n1,Percent Effect,"30.3 µM, […]",63.85%
Cc1cc(CN2CCC(c3cc(Cc4ccccc4)n[nH]3)CC2)[nH]n1,Percent Effect,"30.3 µM, […]",26.02%
Nc1cc(N2CCC(c3cc(Cc4ccccc4)n[nH]3)CC2)ccn1,Percent Effect,"30.3 µM, […]",96.12%
Cc1ccc(N2CCC(c3cc(Cc4ccccc4)n[nH]3)CC2)nn1,Percent Effect,"30.3 µM, […]",15.09%
Nc1nc(O)cc(N2CCC(c3cc(Cc4ccccc4)n[nH]3)CC2)n1,Percent Effect,"30.3 µM, […]",4.937%
COc1ccc(CN2CCCCC2c2n[nH]cc2-c2cc(C)no2)cc1.Cl (stereo unspecified),Percent Effect,"30.3 µM, […]",-16.67%
CCn1ncc2c1CCCC2NCc1cc(OC)cc(OC)c1 (stereo unspecified),Percent Effect,30 µM,1.972%
CC1(C(=O)NCc2cccnc2Oc2ccc(F)c(F)c2)CCCNC1 (stereo unspecified),Percent Effect,"30.3 µM, […]",-16.47%
Cc1nc(C2(O)CCCNCC2)sc1CCOc1ccc(F)cc1.Cl (stereo unspecified),Percent Effect,"30.3 µM, […]",8.294%
Cc1nc(C2(O)CCCNCC2)sc1CCOc1ccc(F)c(F)c1.Cl (stereo unspecified),Percent Effect,"30.3 µM, […]",85.82%
Cc1nccc(CNC(=O)NCCOc2ccc(F)c(F)c2)n1,Percent Effect,"30 µM, 30.03 µM",3.237%
Cc1cc(CNC(=O)NCCOc2ccc(F)c(F)c2)on1,Percent Effect,"30.3 µM, […]",0.6606%
CC(=O)NCc1nnn2c1CN(c1ncc(C)cn1)CCC2,Percent Effect,"30.3 µM, […]",22.68%
O=C(NC[C@]12COC[C@H]1CN(Cc1nccs1)C2)c1cscn1.O=C(O)C(F)(F)F,Percent Effect,"30.3 µM, […]",14.84%
FC(F)(F)COc1cccc(-c2nc3c([nH]2)CCNC3)c1,Percent Effect,"30.3 µM, […]",27.16%
Cc1nccn1CCN(C)c1nc(-c2ccc(Cl)cc2)nc2c1CNC2,Percent Effect,"30.3 µM, […]",51.4%
COc1ccc(CN2C[C@@H](CN(C)C)[C@@H](CO)C2)cc1CN1CCCC1,Percent Effect,"30.3 µM, […]",7.971%
O=C(c1cocn1)N1CCC[C@]2(C[C@@H](OCC3CC3)CO2)C1,Percent Effect,"30.3 µM, […]",14.29%
CCCc1cc(CNC2CCN(c3nc4ccccc4s3)CC2)on1,Percent Effect,"30.3 µM, […]",35.92%
Nc1cc(N2CCCC(COc3ccc(F)cc3)C2)nc(N)n1 (stereo unspecified),Percent Effect,"30.3 µM, […]",-15.02%
CC(=O)N1CCCN(C2CCCCc3ccccc32)CC1 (stereo unspecified),Percent Effect,"30.3 µM, […]",18.35%
CC1(C(=O)NC2CCCC2)CCCN(c2ncccn2)C1 (stereo unspecified),Percent Effect,"30.3 µM, […]",2.815%
Cc1cnn(CCNCC(O)c2ccc(F)c(F)c2)c1 (stereo unspecified),Percent Effect,"30.3 µM, […]",-10.99%
CCC(=O)c1ccc(Br)cc1NN1c2cc(Br)ccc2C(=O)C1(C)OC (stereo unspecified),Percent Effect,"30.3 µM, […]",24.9%
O=C(O)C(F)(F)F.O=C1CC2(CCCCN2CC2CC2)CN1c1ccccc1 (stereo unspecified),Percent Effect,"30.3 µM, […]",20.41%
c1ccc(Oc2cccc(OC34CCCN(CC3)C4)c2)cc1 (stereo unspecified),Percent Effect,"30.3 µM, […]",65.6%
CCCOc1cccc(-c2nc3c([nH]2)CCNC3)c1,Percent Effect,"30.3 µM, […]",25.72%
Cc1cc(C)n(CC2CCCN2CC(=O)N(C)Cc2ccco2)n1 (stereo unspecified),Percent Effect,"30.3 µM, […]",34.8%
O=C(CCS(=O)(=O)c1ccccc1)NC1CCOC2(CCOCC2)C1 (stereo unspecified),Percent Effect,"30.3 µM, […]",-6.021%
O=C(C1CCCO1)N1CCC2(CC1)COCCN(Cc1cccnc1)C2.O=C(O)C(F)(F)F.O=C(O)C(F)(F)F (stereo unspecified),Percent Effect,"30.3 µM, […]",54.72%
Cc1noc([C@H]2C[C@@H]3CCN(C(=O)C4CCOCC4)C[C@H]3O2)n1,Percent Effect,"30 µM, 30.03 µM",-8.466%
Cc1nc(C2CCN(C(=O)c3cc(C4CC4)[nH]n3)CC2)no1,Percent Effect,"30.3 µM, […]",23.74%
CC(C)[C@H]1CN(CCCO)C[C@@H]1NC(=O)CCC(F)(F)F,Percent Effect,"30.3 µM, […]",-10.59%
Cc1cc(N2CCC(N(C)C(=O)c3ccccc3)CC2)nc(C)n1,Percent Effect,"30 µM, 30.03 µM",62.61%
CO[C@H]1CCN(C(=O)c2cc(C)on2)C[C@@H]1Cc1ccccc1,Percent Effect,"30.3 µM, […]",-10.42%
COCc1noc(CCNc2ncnc3c2CCNCC3)n1,Percent Effect,"30.3 µM, […]",2.148%
COc1ccc2c(ccn2CCC(=O)O)c1,Percent Effect,"30 µM, 30.03 µM",9.834%
O=S(=O)(NCCc1c[nH]c2ccc(F)cc12)C1CCOCC1,Percent Effect,"30.3 µM, […]",23.05%
O=C(Cc1nc(-c2ccncc2)n[nH]1)N1CCOCC1,Percent Effect,"30.3 µM, […]",-34.22%
Cn1cc(CN2CC[C@@H]3[C@@H](CCC(=O)N3CC3CCNCC3)C2)cn1,Percent Effect,"30.3 µM, […]",16.61%
Cc1noc(C)c1-c1cncc(C2CCCN2Cc2cn(C)cn2)n1 (stereo unspecified),Percent Effect,"30.3 µM, […]",19.34%
Cc1nc(COC(=O)c2cccc3c2OCCO3)cs1,Percent Effect,"30.3 µM, […]",-13.85%
Cc1ccsc1CN1CC2(CCN(C(=O)C3CC3)CC2)CC1C(=O)O (stereo unspecified),Percent Effect,"30.3 µM, […]",49%
O=C(c1ccc2c(c1)OCO2)N1CCC[C@]2(C[C@H](OCC3CC3)CO2)C1,Percent Effect,"30 µM, 30.03 µM",23.48%
CN1C[C@@H](C(=O)N2CCOCC2)[C@@]2(CCc3ccccc3C(=O)N2)C1,Percent Effect,"30.3 µM, […]",0.0295%
NC(=O)C1CCCN(S(=O)(=O)c2cnn(-c3ccccc3)c2)C1 (stereo unspecified),Percent Effect,"30.3 µM, […]",13.13%
CCC(Nc1nc(C)nc2onc(C)c12)c1nc(C)c(C)s1 (stereo unspecified),Percent Effect,"30.3 µM, […]",15.33%
O=c1[nH]ncc(NCCOc2cccc(Br)c2)c1Cl,Percent Effect,"30.3 µM, […]",33.92%
COc1cccc(Nc2nc(N3CCCC3)nc3c2CNCC3)c1.Cl,Percent Effect,"30.3 µM, […]",98.87%
CS(=O)(=O)CCNC(=O)N1CC2(CCCC2)c2ccccc21,Percent Effect,"30.3 µM, […]",0.5956%
COc1ccc(C)cc1NC(=O)Nc1cnc(N2CCCC2)nc1,Percent Effect,"30.3 µM, […]",-0.2164%
COCC(=O)N1CCCC(COc2ccccc2C)C1 (stereo unspecified),Percent Effect,"30.3 µM, […]",0.2743%
Cc1csc2c(N3CCC(NCCCC4CCOC4)CC3)ncnc12 (stereo unspecified),Percent Effect,"30.3 µM, […]",10.77%
CCC(Nc1nc(C)nc2onc(C)c12)c1cccs1 (stereo unspecified),Percent Effect,"30.3 µM, […]",50.11%
C/N=C1/c2cc3cc(OC)ccc3n2CCN1Cc1ccccc1.Cl,Percent Effect,"30.3 µM, […]",64.09%
CCc1cc(NCCCc2nc(C)no2)nc(-c2ccncc2)n1,Percent Effect,"30.3 µM, […]",-6.6%
CC(C)Nc1cccc(C(=O)NCC(O)c2cccc(F)c2)c1 (stereo unspecified),Percent Effect,"30.3 µM, […]",8.412%
CS(=O)(=O)N1CCO[C@@H]2CN(C(=O)N3CCCC3)CC[C@@H]2C1,Percent Effect,"30.3 µM, […]",57.39%
COCCN1C[C@H]2CC[C@@H]1CN(Cc1cc(=O)c3cc(C)ccc3[nH]1)C2,Percent Effect,"30.3 µM, […]",38.8%
CCO[C@@H]1CO[C@@]2(CCN(Cc3ccc4c(c3)OCO4)C2)C1.O=C(O)C(F)(F)F,Percent Effect,"30.3 µM, […]",22.42%
Cc1c(-c2ccccc2)nc2c(c(C)c(C)n2CCN(C)C)c1N,Percent Effect,"30.3 µM, […]",99.06%
Cc1cnn(CC(=O)N2CCC(c3ccn4nccc4n3)CC2)c1,Percent Effect,"30.3 µM, […]",-6.355%
CS(=O)(=O)N1CCO[C@@H]2CN(C(=O)N3CCOCC3)CC[C@@H]2C1,Percent Effect,"30.3 µM, […]",41.23%
Cc1ccccc1CC1(CO)CCCN(c2ncccc2C#N)C1 (stereo unspecified),Percent Effect,"30 µM, 30.03 µM",15.87%
Cc1nn(C)c(C)c1S(=O)(=O)N(CC(N)=O)CC(C)C,Percent Effect,"30.3 µM, […]",-2.964%
